Screening results from PubChem.
Shown are actives, neighbours in structure and some others; about 4.8% of the full set was active somewhere.
USP2a block: USP2a (human) protease inhibition; O75604; USP2 core, Ub-CHOP2 coupled fluorogenic reporter, 485/531; Potency, µM (doses to about 38.3 µM), for inactives: at the highest dose activity change, negative = inhibition, usual class: inhibitors; 330,000 compounds, 0.01% hits; AID 463254;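 also: potency is read from the fitted curve at half-maximal effect; plate controls were DMSO wells for no effect and full inhibition by NEM control for full effect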
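Deubiquitinase activity read as fluorescence (485/531 nm) after Ub-CHOP2 cleavage activates the enterokinase reporter on its substrate; USP2 core 10nM, Ub-CHOP2 and substrate 25nM each, 30min compound preincubation then 60min RT; data normalized to NEM, curves fitted.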
ATXN viability: cell viability loss in ATXN counter-screen; S2 cells (HEK-293 line with an ATXN2-luciferase reporter) viability, CellTiter-Fluor protease fluorescence, 24 h; Potency, µM (doses to about 56.7 µM), usual class: cytotoxic; 400,000 compounds, 0.49% hits; also: potency is read from the fitted curve at half-maximal effect; nearly all actives have a fitted effect of over 40% in size
IL-1B inflam inh: inhibitors of inflammasome signaling (IL-1 beta secretion). THP-1 LPS/ATP IL-1B secretion, AlphaLISA, 16 h; hits give low values. activity change, % at 57.5 µM. 360,000 compounds, 4.7% hits. AID 743279; in the data active = activity change below about -50%; inconclusive = mostly about -30% to -49%; also: % is scaled to controls: 0 for no effect and ±100 for the full control effect
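THP-1 cells pretreated 1 hr with compounds (up to 57.5 uM final), then stimulated with LPS (250 ng/mL final) plus ATP (1.25 mM final); secreted IL-1B measured by AlphaLISA after 16 hr, decreased signal indicating inhibition.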
ATXN2 expr inh: ATXN2 expression inhibition. HEK-293 ATXN2-luciferase reporter, luminescence, 24 h. Potency, µM (titrated, usually from 57 µM), for the others: at the top dose activity change, negative = inhibition, usual class: inhibitors. 360,000 compounds, 0.72% hits; also: potency is read from the fitted curve at half-maximal effect; % is scaled to controls: 0 for no effect and ±100 for the full control effect; nearly all actives have a fitted effect of over 55% in size
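qHTS (up to 57 uM final) was run with 24 h compound exposure of reporter cells at 37 °C. Each well was multiplexed: SteadyGlo luminescence measured ATXN2-luciferase expression after a fluorogenic Gly-Phe-AFC viability readout (25 uM final).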
USP1-UAF1 inh: blocks the human USP1/UAF1 deubiquitinase complex; O94782; recombinant USP1/UAF1, Ub-Rhodamine cleavage fluorescence; Potency, µM (top dose mostly 57.1 µM), for the others: at the highest dose activity change, negative = inhibition, most hits filed as inhibitors; 390,000 compounds, 0.23% hits; also: potency is read from the fitted curve at half-maximal effect; % is scaled to controls: 0 for no effect and ±100 for the full control effect; nearly all actives have a fitted effect of over 60% in size
Target sequence (O94782 whole entry, looked up): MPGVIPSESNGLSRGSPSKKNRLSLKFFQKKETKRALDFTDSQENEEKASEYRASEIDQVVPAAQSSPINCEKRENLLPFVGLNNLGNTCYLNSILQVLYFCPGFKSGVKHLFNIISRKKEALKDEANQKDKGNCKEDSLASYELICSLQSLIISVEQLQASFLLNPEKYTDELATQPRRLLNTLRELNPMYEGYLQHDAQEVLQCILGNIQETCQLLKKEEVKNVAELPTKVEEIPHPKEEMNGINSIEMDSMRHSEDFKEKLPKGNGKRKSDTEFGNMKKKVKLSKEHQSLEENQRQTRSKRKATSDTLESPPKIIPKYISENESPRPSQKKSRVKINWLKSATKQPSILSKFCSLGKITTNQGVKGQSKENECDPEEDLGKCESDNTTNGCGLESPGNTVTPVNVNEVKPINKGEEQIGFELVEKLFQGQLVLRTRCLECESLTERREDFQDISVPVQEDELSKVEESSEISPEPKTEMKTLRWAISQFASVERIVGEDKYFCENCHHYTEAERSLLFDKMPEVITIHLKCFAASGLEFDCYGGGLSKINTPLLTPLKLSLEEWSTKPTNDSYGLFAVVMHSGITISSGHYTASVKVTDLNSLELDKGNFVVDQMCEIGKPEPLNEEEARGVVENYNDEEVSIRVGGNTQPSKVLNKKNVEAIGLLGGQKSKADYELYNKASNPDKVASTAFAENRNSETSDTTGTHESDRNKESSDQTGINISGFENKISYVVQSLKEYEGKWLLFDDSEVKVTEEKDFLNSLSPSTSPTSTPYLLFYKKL
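USP1/UAF1 complex (1 nM) preincubated 15 min at room temperature with compound, then Ub-Rho substrate (150 nM final) added. Kinetic fluorescence at 480/540 nm over 6 reads at 60 s intervals; 50 mM HEPES pH 7.8, 0.5 mM EDTA, 0.1 mg/ml BSA, 1 mM TCEP, 0.01% Tween-20.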
Active calls of the source: *; i = inactive; ? = inconclusive; / = no result given; [ ] = another dose, or the depositor's remark. Unless noted, calls follow the shape of the dose curve; as a rule, active = well fitted curve in the direction sought with a large enough effect; inconclusive = small, poorly fitted or top-dose-only effect, or another doubt; inactive = no such curve, though single readings can be large; an effect the other way counts as inactive or inconclusive.

SMILES	USP2a block	ATXN viability	IL-1B inflam inh	ATXN2 expr inh	USP1-UAF1 inh
CC1(C)Oc2ccc3ccc(=O)oc3c2/C(=C/Nc2ccccc2)C1=O	4%	?	-59*	2%	-19%
COc1ccccc1-[n+]1c(C)cc(/C=C2\Sc3ccccc3N2C)cc1C	-2%	?	-63*	/	?
CCc1nc2c(OCCC3CCCCC3)cccn2c1N(C)C(=O)c1ccc(OC)cc1	/	?	-56*	?	/
CCOC(=O)CNS(=O)(=O)c1ccc2c3c(cccc13)C(=O)N2CC	-2%	/	-86*	-15%	?
O=S(=O)(NCCN1CCOCC1)c1ccc2c(c1)OCCO2	0%	i	-74*	-6%[11.3 µM]	9%
C[n+]1ccc(/C=C/c2ccc(Br)cc2)cc1	0%	?	?	-17%	-20%
COc1ccc(N2C3=C(CC4=C2CCCC4=O)C(=O)CCC3)cc1	4%	i	-94*	-18%	-14%
O=S(OCCN1CCCC1)C(c1ccccc1)c1ccccc1 (centres undefined)	/	?	-90*	7%	-2%
CCC1CCCCN1C(=O)c1ccc(OC)c(OC2CCN(C(C)C)CC2)c1 (centres undefined)	3%	i	-10	5%	-8%
COc1ccc(-c2nnc(SCC(=O)Oc3cccc(C)c3C)o2)cc1	/	/	/	/	-14%
CC1=NOC(=O)/C1=C\c1ccc(-c2ccccc2Br)o1	3%	?	-96*	?	?
Cc1ccc(C[C@@H](NS(=O)(=O)c2ccc(C(=O)O)cc2)C(=O)O)cc1	1%	/	/	/	/
Cc1nc2cc(-c3ccccc3)sc2c(=O)n1N	7%	i	-6	0.89µM*	3%
CC(NC(=O)C1CCOCC1)c1nnc2n1CCN(Cc1ccc3ccccc3c1)CC2 (centres undefined)	/	i	/	/	/
C/C=C1\COC(C(=O)NCCN2CCCC2)(C(F)(F)F)C=C1C=C1CCCCC1 (centres undefined)	/	?	-78*	?	-14%
Cc1ccc(NC(=O)COC(=O)C2CC2(Cl)Cl)cc1C (centres undefined)	1%	i	6	-25%	-4%
CCn1c(-c2ccccc2F)nc2cc(NC(C)=O)cc(C(=O)N(C)Cc3c(C)nc4ccccn34)c21	/	i	/	/	/
Cc1cc(Nc2ccccc2C)c2cccc(C)c2n1	/	i	/	?	-4%
CC(=O)NC(C)c1cc(Cl)c2cccnc2c1O (centres undefined)	-2%	6.3µM*	/	7.9µM*	/
CN(CC(=O)Nc1ccc(Cl)c(C(F)(F)F)c1)C(=O)Cc1ccsc1	1%	i	-89*	-23%	-21%
O=C(Nc1cccc2ncccc12)c1cc([N+](=O)[O-])ccc1Cl	2%	i	-88*	-18%	-15%
C[C@@H]1C(c2cccc(Cl)c2)=NN(c2ccccc2)[C@H]1C(=O)N1CCOC1=O	0%	/	-78*	-6%	-27%
Brc1ccc2nc(N3CCN(c4ccccc4)CC3)sc2c1	3%	i	-74*	12%	-4%
C[C@@H](C(=O)Nc1ccc2ccccc2c1)[C@@H]1C[C@@]1(C)[C@@H](NC(=O)c1cnccn1)c1ccccc1	-3%	?	-8	-14%	?
C/C(=N\NC(=O)c1ccn(C)n1)c1ccco1	2%	i	-15	-18%	-1%
Cc1ccc(CN2C[C@H](Sc3ccccn3)C[C@H]2C(=O)Nc2ccc3sc(C)nc3c2)c(C)c1	/	i	/	/	/
Nc1n[nH]c(N)c1N=Nc1ccccc1F	-2%	i	-21	48%	-20%
Cc1cc(OCc2nc(N)nc(N)c2-c2ccc(Cl)c(Cl)c2)ccc1[N+](=O)[O-]	/	i	-53*	?	1%
Cc1cccc(OCCCC(=O)Nc2nc3ccccc3[nH]2)c1	4%	i	-1	13µM*	-4%
COc1ccccc1CNC(=O)CN1C(=O)NC2(CCC(C)CC2)C1=O (centres undefined)	1%	i	-8	3%	-23%
